# HT1080 IDH1KD tx: toxicity to HT-1080 IDH1 knockdown cells (counter line) | HT-1080 IDH1 knockdown viability, ATP luminescence, 48 h | Potency, µM (top dose mostly 46.1 µM), most hits filed as cytotoxic | 360,000 compounds, 2% hits
#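 % activity derives from luminescence (CellTiter-Glo), normalised to DMSO and no-cell wells. HT-1080-IDH1KD cells, 750/well, had 48 h compound exposure at 37 °C.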
# IL1B secr inh: inflammasome signaling inhibition, IL-1 beta readout; activity change, % at 57.5 µM; THP-1 LPS/ATP IL-1B secretion, AlphaLISA, 16 h; stronger effect = lower value; 360,000 compounds, 4.7% hits; in the data active means activity change below about -50%; inconclusive means mostly about -30% to -49%
#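 Secreted IL-1B measured by AlphaLISA bead assay after 16 h compound exposure of THP-1 cells; compounds (final up to 57.5 uM) added 1 h before LPS (250 ng/mL) and ATP (1.25 mM) stimulation; lower signal means less secretion.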
# DT40 TDP1 CPT: DT40-hTDP1 cell growth loss with CPT; Potency, µM (series often up to 46.2 µM), usual class: inhibitors; 420,000 compounds, 12% hits; chicken DT40 Tdp1-/-;hTDP1 cells + 20 nM CPT, ATP luminescence, 48 h; further: nearly all actives have a fitted effect of over 55% in size
#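 Chicken DT40 Tdp1-/- cells stably complemented with human TDP1 were seeded at 400 cells/well in medium containing 20 nM camptothecin, exposed to pin-transferred compounds, and grown at 37 °C for at least 48 hr. Viability was read as ATP luminescence.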
# HT1080NT lethal: kills 2HG-producing HT-1080-NT fibrosarcoma cells; AID 686970; Potency, µM (titrated, usually from 46.1 µM), hits mostly cytotoxic; HT-1080-NT fibrosarcoma viability, CellTiter-Glo ATP luminescence, 48 h; 360,000 compounds, 1.6% hits;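 further: NT is the 2HG producing partner of a matched IDH1 knockdown line; nearly all actives have a fitted effect of over 55% in size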
#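 Viability of the 2HG-overproducing fibrosarcoma line after 48 hours of compound exposure at 37 degrees C was determined by luminescence with CellTiter-Glo, and concentration-effect curves were then fitted and categorized.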
# 12-LOX inh: inhibitors of human 12S-lipoxygenase ALOX12; purified 12hLO, xylenol orange hydroperoxide absorbance; 580,000 compounds, 1.1% hits; P18054; Potency, µM (highest dose often 108 µM), usual class: inhibitors
# Target sequence (P18054 whole entry, looked up): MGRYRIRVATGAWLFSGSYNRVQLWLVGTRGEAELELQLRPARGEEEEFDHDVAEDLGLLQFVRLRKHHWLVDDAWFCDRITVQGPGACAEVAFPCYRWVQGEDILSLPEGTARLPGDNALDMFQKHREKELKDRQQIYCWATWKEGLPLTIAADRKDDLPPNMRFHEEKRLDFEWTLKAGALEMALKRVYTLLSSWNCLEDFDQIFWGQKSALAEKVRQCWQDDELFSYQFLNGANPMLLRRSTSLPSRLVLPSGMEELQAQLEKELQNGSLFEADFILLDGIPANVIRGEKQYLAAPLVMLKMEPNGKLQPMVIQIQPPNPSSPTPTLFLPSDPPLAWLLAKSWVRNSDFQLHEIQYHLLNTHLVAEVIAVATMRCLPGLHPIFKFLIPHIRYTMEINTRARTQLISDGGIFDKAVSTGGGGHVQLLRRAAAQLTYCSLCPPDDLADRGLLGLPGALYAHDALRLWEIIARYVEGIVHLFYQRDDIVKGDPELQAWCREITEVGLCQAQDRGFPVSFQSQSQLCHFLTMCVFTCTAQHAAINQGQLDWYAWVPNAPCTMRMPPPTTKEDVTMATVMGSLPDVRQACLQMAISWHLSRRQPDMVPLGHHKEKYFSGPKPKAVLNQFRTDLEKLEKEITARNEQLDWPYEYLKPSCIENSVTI
#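 Purified human 12hLO (150 nM final) in 25 mM Hepes, 0.01% Triton X-100, pH 7.0 was preincubated 15 min at room temperature with compound. Then 40 uM arachidonic acid was added, 30 min. Hydroperoxide was read by Fe-XO absorbance ratio 573/405 nm.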
# TDP1 cell noCPT: qHTS for Inhibitors of human tyrosyl-DNA phosphodiesterase 1 (TDP1): qHTS in cells in absence of CPT; DT40 Tdp1-/- hTDP1 cells, no CPT, ATP luminescence, 48 h; Potency, µM (series often up to 46.2 µM), actives largely listed as inhibitors; 420,000 compounds, 15% hits; AID 686978, 2013; further: nearly all actives have a fitted effect of over 55% in size
#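 No-CPT arm: Tdp1-/-;hTDP1 DT40 cells (400/well) plus compounds, incubated ≥48 hr at 37 °C. Readout CellTiter-Glo luminescence.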
# A number is an active result; 0 = inactive; ? = inconclusive; - = no result given; ! = a repeat was not active. Shown is part of a subset that was picked to be rich in hits. Unless noted, the call rests on the fitted dose curve; in most records, active means well fitted curve in the direction sought with a large enough effect; inconclusive means small, poorly fitted or top-dose-only effect, or another doubt; inactive means no such curve, though single readings can be large; an effect the other way counts as inactive or inconclusive.
SMILES,HT1080 IDH1KD tx,IL1B secr inh,DT40 TDP1 CPT,HT1080NT lethal,12-LOX inh,TDP1 cell noCPT
COc1ccc(OC)c(/C=C2\SC(N3CCCCC3)=NC2=O)c1,0,?,7.31µM,0,?,5.8µM
Cc1ccccc1NC(=O)N1CC(C(=O)N(C)C)C2(CCOCC2)C1 (stereo not drawn),-,-,-,-,0,-
Cn1c(=O)[nH]c(=O)c2c1nc(SCc1ccc(F)cc1)n2CCCc1ccccc1,-,-,-,-,0,-
C[C@H](CO)N1C[C@H](C)[C@@H](CN(C)S(=O)(=O)c2ccccc2F)Oc2ncc(C#Cc3cccnc3)cc2C1=O,0,0,?,0,?,15µM
Cc1cccc(NC(=S)N/N=C/c2cccc([N+](=O)[O-])c2)c1,0,0,?,0,-,?
CCCCN=C(Nc1ccc(Cl)cc1)c1cccnc1,0,0,0,0,0,0
CCN(Cc1ccccc1)C(=O)Cn1c(=O)cc(C)c2c(C)nn(-c3cccc(F)c3)c21,-,-,18µM,-,0,21µM
CCCCOc1ccc(C(C)NC(=O)c2cccc(Nc3nc4ccccc4n4nnnc34)c2)cc1 (stereo not drawn),-,-,5.2µM,-,0,5.8µM
Cc1ccc(SCC(=O)Nc2ccc(N3CCN(C)CC3)c(F)c2)cc1,0,0,?,0,0,20.6µM
COc1ccc(S(=O)(=O)NCCc2csc(-c3ccc(F)cc3)n2)cc1,-,-,11.6µM,-,0,14.6µM
CCN(C[C@H]1N[C@@](CC)(C(=O)OC)[C@H]2C(=O)N(Cc3ccccc3)C(=O)[C@@H]12)C(C)=O,0,0,0,0,0,0
CCCCc1ccc(NC(=O)CN(C)CC(=O)Nc2ccccc2Cl)cc1,0,-74,?,0,0,23µM
O=C(NCCc1ccccc1)c1ccc(CSc2nc3ccncc3n2Cc2ccccc2F)cc1,-,-,15µM,-,0,?
Cc1ccc(-c2nc(-c3ccccn3)no2)cc1[N+](=O)[O-],0,0,?,0,0,23µM
CCOC(=O)CSc1nnc(-c2cc(OC)c(OC)c(OC)c2)o1,0,0,?,0,0,0
FC(F)(F)c1cccc(-c2noc(CN3CCOCC3)n2)c1,0,0,0,0,0,0
O=[N+]([O-])c1ccc2c(OCc3nnc(-c4ccccc4Br)o3)ncnc2c1,?,0,?,?,0,13µM
CN(C)c1ccc(CN(CC2CCCO2)C(=O)c2cccs2)cc1 (stereo not drawn),0,0,?,0,0,0
Cc1c(NC(=O)c2nn3c(C(F)(F)F)cc(-c4ccccc4)nc3c2Cl)c(=O)n(-c2ccccc2)n1C,0,-51,0,0,?,?
COc1ccccc1Cn1c(CNS(=O)(=O)c2c(C)cc(C)cc2C)nc2cccnc21,-,-,16.4µM,-,0,16.4µM
CCCCN(C(=O)COC(=O)c1ccc(C=O)cc1)c1c(N)n(CCC)c(=O)[nH]c1=O,0,0,0,0,0,0
NC(=NCCCCCCN=C(N)/N=C(\N)Nc1ccc(Cl)cc1)/N=C(\N)Nc1ccc(Cl)cc1,18.4µM!,-100.0!,16.4µM!,14.6µM!,31.6µM!,13µM!
O=C(NCCC1CCCCN1S(=O)(=O)c1ccc(Cl)cc1)C(=O)NCc1ccncc1 (stereo not drawn),0,0,?,0,0,?
O=C1N[C@@H](Cc2ccccc2)C(=O)N2[C@H]1C[C@]1(Br)c3ccccc3N(S(=O)(=O)c3ccc(F)cc3)[C@H]21,0,0,18µM,0,?,?
NC[C@H]1O[C@@H]2C[C@@H](CC(=O)N3CCC(F)(F)C3)O[C@@H]2[C@@H]1O,-,-,-,-,0,-
SMILES,HT1080 IDH1KD tx,IL1B secr inh,DT40 TDP1 CPT,HT1080NT lethal,12-LOX inh,TDP1 cell noCPT
COCc1ccc2c(c1)c(OC(C)(C)C(=O)N(C)C)nn2Cc1ccccc1,-,-,-,-,0,-
c1nc(SSc2ncc3n[nH]nc3n2)nc2n[nH]nc12,-,-,0,-,-,0
COc1ccc(NS(=O)(=O)c2ccc(-n3cnnn3)cc2)cc1OC,0,0,16µM,?,0,9.2µM
Nc1nonc1-n1nnc(C(=O)N/N=C/c2cccnc2)c1CSc1ccccc1,0,0,0,0,0,0
COc1ccc(CNC(=O)Cn2ccn3nc4c(c3c2=O)CCCC4)cc1OC,-,-,-,-,0,-
CN(C)S(=O)(=O)c1cccc(NC(=S)N/N=C/c2ccco2)c1,0,0,4.6µM,0,0,5.8µM
Cc1ccc(S(=O)(=O)Nc2ccc3c(c2)OCCO3)cc1C,0,0,?,0,0,18.4µM
O=C1CO[C@H]2CCN(Cc3ccccn3)CC[C@@H]2N1CCc1cccnc1,-,-,-,-,0,-
COc1cc2c(cc1OC)CN(C(=O)CCCN(C)S(=O)(=O)c1ccc(F)cc1)CC2,-,-,-,-,0,-
CCOc1cc(=O)n2c(c1C(=O)Nc1ccc(Br)cc1)CCCC2,-,-,-,-,0,-
O=C(COc1ccccc1)NCCSc1ccccc1,0,0,0,0,0,0
COc1ccc(-c2nsc(NC(=O)C(C)Oc3ccc(Cl)c(C)c3)n2)cc1 (stereo not drawn),-,-,23µM,-,0,?
CCN(CC)S(=O)(=O)c1ccc(C(=O)NCc2n[nH]c(=S)n2Cc2ccccc2)cc1,?,0,0,0,25µM,0
Cc1cccc(N2CCN(C(=O)c3cc(C)oc3C)CC2C)c1 (stereo not drawn),0,?,?,0,0,16.4µM
Nc1c(Cl)cc(-c2csc(NC(CO)c3nc4ccccc4n3CCOCCO)n2)cc1Cl (stereo not drawn),0,?,?,0,0,?
COc1cc(/C=C2\SC(=O)NC2=O)ccc1Oc1ccc([N+](=O)[O-])cc1[N+](=O)[O-],?,0,18µM,0,?,16µM
Cc1nc2ccc(NC(=O)c3ccccc3)cc2c(=O)n1Cc1ccc(F)cc1,?,0,?,0,0,13µM
COc1ccc(CCNC(=O)c2ccc(CNS(=O)(=O)c3ccc(C(C)(C)C)cc3)cc2)cc1OC,0,0,?,0,0,?
Cc1ccc(-c2csc(=Nc3ccccc3)n2Cc2ccc3c(c2)OCO3)cc1C,-,-,?,-,0,6.51µM
C/C(=N\Nc1ncnc2sc(C)c(C)c12)c1ccccn1,0.52µM,0,0.1µM,0.92µM,?,0.015µM
CCCCNC(=S)NNC(=O)c1c(Cl)c(C)nn1C,0,0,23.1µM,0,0,16.4µM
COc1ccc(C(=O)N[C@@H]2CCC[C@@H]2C(=O)NC2CCCC2)cc1,-,-,-,-,0,-
Cc1cc(C)c(C(=O)COC(=O)c2cccc(C)c2C)c(C)c1,-,-,-,-,0,-

# From PubChem
